This is a sample that favours compounds with a hit; in the whole collection about 19% have one here.
HT1080-NT tox: kills 2HG-producing HT-1080-NT fibrosarcoma cells; HT-1080-NT fibrosarcoma viability, CellTiter-Glo ATP luminescence, 48 h; Potency, µM (titrated, usually from 46.1 µM), most hits filed as cytotoxic; 1.6% of 360,000 active; AID 686970;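 also: NT is the 2HG producing partner of a matched IDH1 knockdown line; nearly all actives have a fitted effect of over 55% in size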
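Luminescent CellTiter-Glo readout after 48 hours of compound exposure at 37 degrees C defined viability of HT-1080-NT cells. Activity was normalized to DMSO wells and cell-free media wells; concentration-response curves were fitted and assigned curve classes.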
HT1080 IDH1KD tx: HT-1080 IDH1 knockdown cell toxicity (counter line); AID 686971; HT-1080 IDH1 knockdown viability, ATP luminescence, 48 h; Potency, µM (highest dose often 46.1 µM), actives largely listed as cytotoxic; 2% of 360,000 active
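After a 2 h attachment period, IDH1KD HT-1080 cells took pin-transferred compound for 48 h at 37 °C; ATP-based luminescence after 10 min room-temperature reagent incubation reported viability.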
TDP1 cell CPT: DT40-hTDP1 cell growth loss with CPT; chicken DT40 Tdp1-/-;hTDP1 cells + 20 nM CPT, ATP luminescence, 48 h; Potency, µM (highest dose often 46.2 µM), usual class: inhibitors; 12% of 420,000 active; AID 686979; also: nearly all actives have a fitted effect of over 55% in size
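Chicken DT40 Tdp1-/- cells complemented with human TDP1, 400 cells/well, exposed to compounds plus 20 nM camptothecin for at least 48 h at 37 C; viability read as ATP content by CellTiter-Glo luminescence.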
KB-V1 cytotox: KB-V1 MDR subline cytotoxicity; KB-V1 MDR cells viability, CellTiter-Glo, 72 h; Potency, µM (titrated, usually from 46.1 µM), usual class: cytotoxic; 3.4% of 400,000 active; AID 1347076; also: nearly all actives have a fitted effect of over 60% in size
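Following 72 h at 37 degrees C with compound, KB-V1 cell viability was read by CellTiter-Glo luminescence, medium being phenol-red-free DMEM plus 10% FBS; concentration-response parameters came from normalized, curve-fitted qHTS data.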
KB-3-1 cytotox: KB-3-1 parental cell cytotoxicity. KB-3-1 viability, CellTiter-Glo ATP luminescence, 72 h. Potency, µM (doses to about 46.1 µM), hits mostly cytotoxic. 1.4% of 400,000 active. AID 1347075; also: nearly all actives have a fitted effect of over 60% in size
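Cytotoxicity in the drug-sensitive parental line KB-3-1 was scored as loss of CellTiter-Glo luminescence following 72 h incubation with compound. Values come from curve fitting of normalized concentration-response data.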
TDP1 cell noCPT: qHTS for Inhibitors of human tyrosyl-DNA phosphodiesterase 1 (TDP1): qHTS in cells in absence of CPT. AID 686978, 2013. DT40 Tdp1-/- hTDP1 cells, no CPT, ATP luminescence, 48 h. 15% of 420,000 active. Potency, µM (highest dose often 46.2 µM), actives largely listed as inhibitors; also: nearly all actives have a fitted effect of over 55% in size
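No-CPT arm: Tdp1-/-;hTDP1 DT40 cells (400/well) plus compounds, incubated ≥48 hr at 37 °C. Readout CellTiter-Glo luminescence.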
Of the large screens only hits and unclear results are named; the others gave an inactive call. Calls follow the shape of the dose curve; as a rule, active = well fitted curve in the direction sought with a large enough effect; inconclusive = small, poorly fitted or top-dose-only effect, or another doubt; inactive = no such curve, though single readings can be large; an effect the other way counts as inactive or inconclusive.

C[C@@H](C(=O)NCCc1ccccc1F)N1C(=O)N2CCc3c([nH]c4ccccc34)[C@@]2(C)C1=O	TDP1 cell CPT 11.6µM, TDP1 cell noCPT 9.2µM
CCCc1cc(=O)[nH]c(-n2[nH]c3c(c2=O)CCCC3)n1	HT1080-NT tox inconclusive, HT1080 IDH1KD tx inconclusive, TDP1 cell CPT 16µM, KB-3-1 cytotox inconclusive, TDP1 cell noCPT 21µM
COc1cc2c(cc1OC)C(C)N(C(=O)c1sccc1C)CC2 (stereo not given)	TDP1 cell CPT inconclusive
CCOC(=O)C1(Cc2ccccc2C)CCCN(C(=O)c2cc(C3CC3)[nH]n2)C1 (stereo not given)	KB-V1 cytotox inconclusive, TDP1 cell noCPT inconclusive
O=C(c1ccc(C(F)(F)F)cc1)C1CCCN(C(=O)CCc2ccncc2)C1 (stereo not given)	TDP1 cell CPT 8.2µM, TDP1 cell noCPT 6.5µM
COc1ccc(CC(=O)Nc2ccc3c(C)cc(=O)oc3c2)cc1OC	HT1080-NT tox inconclusive
Cc1nn(C)c(Cl)c1S(=O)(=O)N(Cc1ccco1)c1ncnc2nc[nH]c12	none (no result: HT1080-NT tox, HT1080 IDH1KD tx)
Cc1cccc(C)c1OCC(=O)Nc1cccc(S(=O)(=O)N2CCCCCC2)c1	TDP1 cell CPT 21µM, TDP1 cell noCPT 21µM
Cc1ccc(Cl)cc1NC(=O)Cn1c(=O)oc2cc(S(=O)(=O)N3CCCC3)ccc21	TDP1 cell CPT 23µM, TDP1 cell noCPT 9.2µM (no result: HT1080-NT tox, HT1080 IDH1KD tx, KB-V1 cytotox, KB-3-1 cytotox)
S=C(NCc1ccccc1)N1CCN(Cc2ccc3c(c2)OCO3)CC1	TDP1 cell noCPT inconclusive
COC(=O)c1ccccc1COc1cccn2c(N(C)Cc3cccs3)c(C)nc12	HT1080-NT tox inconclusive, HT1080 IDH1KD tx inconclusive, TDP1 cell CPT inconclusive, KB-V1 cytotox 18µM, KB-3-1 cytotox inconclusive, TDP1 cell noCPT inconclusive
O=C1/C(=C/c2ccccc2Cl)SC(=S)N1CCC(=O)N1CCCCC1CCO (stereo not given)	TDP1 cell CPT 16.4µM, TDP1 cell noCPT 10.3µM
Cc1nnsc1C(=O)NC1CCCc2c1cnn2-c1ccc(F)cc1F (stereo not given)	HT1080-NT tox 7.3µM, TDP1 cell CPT 6.5µM, KB-V1 cytotox inconclusive, TDP1 cell noCPT 5.8µM
Cn1cnnc1SCC(=O)Nc1ccc(OCc2ccccc2)cc1	none
Cc1nc2ccc(S(=O)(=O)Nc3cc(-c4nc5cccnc5s4)ccc3C)cc2s1	HT1080-NT tox inconclusive, HT1080 IDH1KD tx inconclusive, TDP1 cell CPT inconclusive, KB-V1 cytotox inconclusive, KB-3-1 cytotox inconclusive, TDP1 cell noCPT 21µM
CC1CC1c1ccc(/C=C(\C#N)C(=O)Nc2ccccc2Cl)o1 (stereo not given)	KB-V1 cytotox inconclusive, TDP1 cell noCPT inconclusive
O=C(CCSc1ccc(Cl)cc1)c1ccco1	TDP1 cell CPT 2.1µM, KB-V1 cytotox inconclusive, TDP1 cell noCPT 2.1µM
O=C(O)C1(Nc2ccc(Cl)cc2)CCCC1	KB-V1 cytotox inconclusive
COc1cccc2[nH]c(C(=O)NCC3CCCO3)cc12 (stereo not given)	KB-3-1 cytotox inconclusive
CCOc1cccc(C(=O)Nc2nc3c(s2)CC(C(C)(C)C)CC3)c1 (stereo not given)	TDP1 cell CPT 21µM, TDP1 cell noCPT 21µM (no result: HT1080-NT tox, HT1080 IDH1KD tx)
CCCNC(=O)C1(C)CCCN(C(=O)c2ccc3snnc3c2)C1 (stereo not given)	HT1080-NT tox inconclusive
CCCCOc1ccc(C(=O)NCC(=O)NCCCn2nc(C)cc2C)cc1	KB-V1 cytotox inconclusive
CC(=O)c1c(C)[nH]c(C(=O)COC(=O)COc2ccccc2)c1C	none
Cn1cncc1C#Cc1c(C=O)[nH]c2ccccc12	HT1080 IDH1KD tx inconclusive, TDP1 cell CPT 5.8µM, KB-V1 cytotox inconclusive, KB-3-1 cytotox inconclusive, TDP1 cell noCPT 10µM

Screening data (PubChem)
